Measurements reported in PubChem BioAssay (Tox21).
Several values for one entry are separate records, joined by “and”; a condition that tells them apart may be missing. Equal values may be shown once. Inconclusive results are not listed. A structure can be active in one record and inactive in another. Activity calls are given as the source filed them. Unless noted, calls come from the whole dose curve; as a rule, active = well fitted curve in the direction sought with a large enough effect in the repeat runs; inconclusive = weak or mixed curves; inactive = no such curve, though single readings can be large; an effect the other way counts as inactive or inconclusive.

Assays:
[1] = target: Retinoic acid receptor RXR-alpha (Homo sapiens) (UniProt P19793); experiment: qHTS assay to identify small molecule agonists of the RXR signaling pathway (AID 1159527; calls by dose curve; note: nearly all actives have a fitted effect of over 35% in size; note: potency is the fitted concentration of half-maximal effect)
Sequence of Retinoic acid receptor RXR-alpha (Homo sapiens) (P19793 whole entry, looked up): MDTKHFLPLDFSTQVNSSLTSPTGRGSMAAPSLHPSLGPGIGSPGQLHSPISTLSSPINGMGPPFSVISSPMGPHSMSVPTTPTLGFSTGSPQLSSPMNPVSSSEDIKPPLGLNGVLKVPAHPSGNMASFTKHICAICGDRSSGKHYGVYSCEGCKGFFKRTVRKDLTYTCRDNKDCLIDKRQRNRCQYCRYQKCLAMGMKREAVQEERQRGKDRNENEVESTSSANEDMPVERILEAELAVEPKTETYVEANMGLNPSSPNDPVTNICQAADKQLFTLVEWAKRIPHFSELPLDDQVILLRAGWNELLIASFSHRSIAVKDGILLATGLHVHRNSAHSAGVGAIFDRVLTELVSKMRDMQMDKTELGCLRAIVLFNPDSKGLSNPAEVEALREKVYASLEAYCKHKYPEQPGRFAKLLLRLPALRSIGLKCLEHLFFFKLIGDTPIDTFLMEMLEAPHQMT
Summary of the method: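 Reporter activation is measured as beta-lactamase activity via FRET substrate cleavage (emission 460/530 nm) in HEK 293T cells expressing an RXR-alpha-driven bla construct, following 16 hr compound exposure at 37 C.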

[2] = qHTS assay to identify small molecule agonists of the RXR signaling pathway - cell viability counter screen (AID 1159529); note: nearly all actives have a fitted effect of over 50% in size; note: potency is the fitted concentration of half-maximal effect; for activity change, negative = cytotoxicity: series mostly up to about 77 µM
Summary of the method: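 Tox21 10K compounds were tested for cytotoxicity against GeneBLAzer RXR-alpha HEK 293T cells grown in 2% charcoal-stripped FBS. Exposure lasted 16 hr at 37 C, 5% CO2; viability read by CellTiter-Glo luminescence.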

[3] = qHTS assay to identify small molecule antagonists of the retinoid acid receptor (RAR) signaling pathway - cell viability counter screen (AID 1159551); note: nearly all actives have a fitted effect of over 35% in size; note: potency is the fitted concentration of half-maximal effect
Summary of the method: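 Luminescent ATP quantitation (CellTiter-Glo) gave cell viability in C3RL4 cells exposed to test chemicals for 6 h at 37 C alongside 1 uM final retinol.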

[4] = qHTS assay to identify small molecule antagonists of the retinoic acid receptor (RAR) signaling pathway (AID 1159552; note: nearly all actives have a fitted effect of over 50% in size; note: potency is the fitted concentration of half-maximal effect)
Summary of the method: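 Overnight-plated C3RL4 reporter cells get compound, then retinol to 1 uM final; plates sit 6 hr at 37 C, 5% CO2. A luciferase reagent is added and light output recorded after 30 min at room temperature.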

[5] = qHTS assay to identify small molecule agonists of the retinoic acid receptor (RAR) signaling pathway (AID 1159553); note: potency is the fitted concentration of half-maximal effect
Summary of the method: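 Luminescence from a RARE-driven luciferase reporter in C3RL4 cells served as the read-out, measured after 30 min with detection reagent at room temperature. Compounds in DMSO were applied for 6 hr at 37 C following overnight seeding.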

[6] = qHTS assay to identify small molecule antagonists of the estrogen related receptor (ERR) signaling pathway - cell viability counter screen (AID 1224818);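 note: series mostly up to about 46 µM; viability measured after 17.5 h of compound exposure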
Summary of the method: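 Multiplexed counter screen to separate cytotoxic compounds from true ERR modulators. ERR cells received DMSO-dissolved compounds after a 6 h pre-incubation, were exposed 17.5 h at 37 C, then assayed with CellTiter-Fluor fluorescence.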

[7] = qHTS assay to identify small molecule antagonists of the estrogen related receptor (ERR) signaling pathway (AID 1224819;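 note: luminescence from an ERR-driven luciferase reporter measured with One-Glo reagent; series mostly up to about 46 µM; nearly all actives have a fitted effect of over 50% in size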)
Source text: National Center for Advancing Translational Sciences [NCATS]
NIH Chemical Genomics Center [NCGC]
U.S. Environmental Protection Agency [EPA]
National Institutes of Environmental Health Sciences [NIEHS]
National Toxicology Program [NTP]
U.S. Food and Drug Administration [FDA]
Estrogen related receptors (ERRs), the first orphan nuclear receptors discovered, play an important role in the control of cellular energy metabolism. ERRs are required for high-energy production in response to the environmental challenges. ERR-alpha was also identified as an adverse marker for breast cancer progression; ERR-alpha-positive tumors have a poor prognosis. To screen and to identify environmental compounds that perturb the ERR signaling pathways could provide valuable information for potential therapeutic or preventive measures in the treatment of metabolic disease. For identifying ERR antagonists, ERR cell line (provided by NTP) has been used to screen LOPAC library.
Tox21 Assay Protocol Summary:
The ERR cells were dispensed at 2,000 cells/5 ul/well in 1536-well white plates using a Multidrop dispenser. After the assay plates were incubated at a 37 C/5% CO2 incubator for 6 hours, 23 nL of compounds dissolved in DMSO, positive and negative controls or DMSO only was transferred to the assay plate by a pin tool. The plates were incubated at 37 C for 18 hours. 4 ul/well of One-Glo reagent was added into the assay plates using a Flying Reagent Dispenser. After 30 min incubation at room temperature, the luminescence intensity in the plates was measured using a ViewLux plate reader.

[8] = qHTS assay to identify small molecule agonists of the estrogen related receptor (ERR) signaling pathway (AID 1224820)
Summary of the method: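 Quantitative HTS of the LOPAC library used NTP ERR reporter cells treated 18 h at 37 C. Signal is luminescence after One-Glo addition and a 30 min room-temperature incubation.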

[9] = tested on: estrogen-related receptor alpha (ERRalpha) with PGC-1alpha coactivator, human; experiment: qHTS assay to identify small molecule antagonists of the estrogen related receptor signaling pathway with the pleiotropic PPARgamma coactivator (PGC) (AID 1224821; calls by dose curve;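 note: series mostly up to about 46 µM; lower luminescence signal means antagonism of PGC/ERR signalling; nearly all actives have a fitted effect of over 50% in size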)
Summary of the method: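 Quantitative HTS for antagonism: PGC/ERR cells received compounds after 6 h attachment and were incubated 18 h at 37 C, with luminescence (One-Glo) as the endpoint.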

[10] = qHTS assay to identify small molecule antagonists of the estrogen related receptor signaling pathway with the pleiotropic PPARgamma coactivator (PGC) cell viability counter screen (AID 1224822;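 note: series mostly up to about 46 µM; viability read after 17.5 h compound exposure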)
Summary of the method: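 Cells: PGC/ERR, 2,000/well, 1536-well format. Pre-incubation 6 h, 37 C/5% CO2. Compound exposure 17.5 h, 37 C. Detection: CellTiter-Fluor, 30 min, fluorescence.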
% is set by controls: 0 for no effect and ±100 for the full control effect.

CN1C(=O)COc2c(C(=O)NC3CN4CCC3CC4)cc(Cl)cc21 (stereo not given)
inactive: Potency [1] | Potency [2] | Potency [3] | Potency [4] | Potency [5]

CNC(=O)Oc1ccccc1C(C)C
active: Potency [1] 49 µM
inactive: Potency [2] | Potency [3] | Potency [4] | Potency [5]

O=C1C2CC=CCC2C(=O)N1SC(Cl)(Cl)Cl (stereo not given)
inactive and 24.1 µM (active): Potency [2]
inactive: Potency [1] | Potency [5]
inactive and 5.36 µM (active): Potency [4]
inactive and 26.9 µM (active): Potency [3]

COc1cc(CCN)cc(OC)c1OC
inactive: Potency [1] | Potency [2] | Potency [3] | Potency [4] | Potency [5]

O=c1[nH]oc2c1CCNC2
inactive: Potency [1] | Potency [2] | Potency [3] | Potency [4] | Potency [5] | outcome [6] | outcome [7] | outcome [8] | outcome [9] | outcome [10]

O=C(O)C(Cl)Br (stereo not given)
inactive: Potency [1] | Potency [2] | Potency [3] | Potency [5]

N[C@@H](Cc1ccc(Oc2cc(I)c(O)c(I)c2)c(I)c1)C(=O)O
inactive: Potency [1] | Potency [2] | Potency [3] | Potency [4] | Potency [5]

CCOc1cc(OP(=S)(OC)OC)nc(CC)n1
inactive: Potency [1] | Potency [2] | Potency [3] | Potency [4] | Potency [5]

CCOC(=O)CCl
inactive: Potency [1] | Potency [2] | Potency [3] | Potency [4] | Potency [5]

C=C1CC[C@@]2(O)[C@H]3Cc4ccc(O)c5c4[C@@]2(CCN3CC2CC2)[C@H]1O5
inactive: Potency [1] | Potency [2] | Potency [3] | Potency [4] | Potency [5]

CCOC(=O)NC(C)(C)Cc1ccc(Cl)cc1
inactive: Potency [1] | Potency [2] | Potency [3] | Potency [4] | Potency [5]

CC(=NC#N)N(C)Cc1ccc(Cl)nc1
inactive: Potency [1] | Potency [2] | Potency [3] | Potency [4] | Potency [5]

CCCOc1nn(C(=O)NS(=O)(=O)c2ccccc2C(=O)OC)c(=O)n1C
inactive: Potency [1] | Potency [2] | Potency [3] | Potency [5]

N#CN
inactive: Potency [1] | Potency [2] | Potency [3] | Potency [4] | Potency [5]

ClCC1CO1 (stereo not given)
inactive: Potency [1] | Potency [2] | Potency [3] | Potency [4] | Potency [5]

O=S1(=O)OCCO1
inactive: Potency [1] | Potency [2] | Potency [3] | Potency [4] | Potency [5]

O=C(Cl)C(Cl)Cl
inactive: Potency [1] | Potency [2] | Potency [3] | Potency [4] | Potency [5]

N[C@@H]1C[C@H]1c1ccccc1
inactive: Potency [1] | Potency [2] | Potency [3] | Potency [4] | Potency [5]

Cl/C=C/CCl
inactive: Potency [1] | Potency [2] | Potency [3] | Potency [4] | Potency [5]

OCC(Cl)CCl (stereo not given)
inactive: Potency [1] | Potency [2] | Potency [3] | Potency [4] | Potency [5]

Cn1c(CCCC(=O)O)nc2cc(N(CCCl)CCCl)ccc21
inactive: Potency [1] | Potency [2] | Potency [3] | Potency [4] | Potency [5] | outcome [6] | outcome [8] | outcome [9] | outcome [10]

O=C(O)c1c(Cl)ccc2cc(Cl)cnc12
inactive: Potency [1] | Potency [2] | Potency [3] | Potency [4] | Potency [5]

C=C(Cl)CSC(=S)N(CC)CC
inactive: Potency [1] | Potency [2] | Potency [3] | Potency [4] | Potency [5]

O=C(O)C(F)(F)C(F)(F)C(F)(F)C(F)(F)C(F)(F)C(F)(F)F
inactive: Potency [1] | Potency [2] | Potency [3] | Potency [5]

Cc1ccc2c(c1)C1CN(C)CCC1N2 (stereo not given)
inactive: activation [1] -0.325% [at 15.8 µM] | activity change, negative = cytotoxicity [3] 2.36% [at 19 µM] | activity, negative = inhibition [4] -12.3% [at 19 µM] | Potency [5]

C[N+]1(C)CCCCC1
active: Potency [1] 6.09 µM
inactive: Potency [2] | Potency [3] | Potency [5]

O=[N+]([O-])CCO
inactive: Potency [1] | Potency [2] | Potency [3] | Potency [5]

COC[C@@H](NC(C)=O)C(=O)NCc1ccccc1
inactive: Potency [1] | Potency [2] | Potency [3] | Potency [5]

C[C@H]1CCCC(=O)CCC/C=C/c2cc(O)cc(O)c2C(=O)O1
inactive: Potency [1] | Potency [3]

CCOC(=O)C(Cl)Cc1cc(-n2nc(C)n(C(F)F)c2=O)c(F)cc1Cl (stereo not given)
inactive: Potency [1] | Potency [2] | Potency [3] | Potency [5]

CS(=O)(=O)c1ccc(C(=O)C2C(=O)CCCC2=O)c(Cl)c1COCC(F)(F)F
inactive: Potency [1] | Potency [2] | Potency [3] | Potency [5]

CCC1(c2ccccc2)C(=O)N(COC)C(=O)N(COC)C1=O
inactive: Potency [1] | Potency [2] | Potency [3] | Potency [5]

CCCCS(=O)(=O)Cl
inactive: Potency [1] | Potency [2] | Potency [3] | Potency [5]

CN=CNc1ccc(C)cc1C
inactive: Potency [1] | Potency [3] | Potency [4] | Potency [5]

O=C(O)C(Br)(Br)Br
inactive: Potency [1] | Potency [2] | Potency [3] | Potency [5]

C=C(Cl)CCl
inactive: Potency [1] | Potency [2] | Potency [3] | Potency [5]

Cc1ccc(-c2nc3ccc(C)cn3c2CC(=O)N(C)C)cc1
active: Potency [5] 23.7 µM
inactive: Potency [1] | Potency [3] | Potency [4]

Oc1ccc2c3c1O[C@H]1[C@@H](O)C=C[C@H]4[C@@H](C2)NCC[C@@]341
inactive: Potency [1] | Potency [2] | Potency [3] | Potency [5]
